Data on 14 compounds can be found in PubChem BioAssay (NCI).

Each structure is given as a SMILES string. About 83,000 compounds went through this panel and 20% of them were active in at least one assay; those are over-represented in the sample as a whole.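 Method: cells in 96-well plates; compound added at one concentration; 48 h incubation; percent growth measured; values under 10 scored active.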 A number with no mark means an inactive call. Activity calls are given as the source filed them.

Among the test systems are SK-MEL-2 melanoma; EKVX NSCLC; SN12C renal; UO-31 renal; TK-10 renal; ACHN renal; CAKI-1 renal; A498 renal; CCRF-CEM leukemia; MOLT-4 leukemia.
Common to all, as to experiment: NCI-60 one-dose screen, 48 h (100 = growth as untreated, 0 = no growth, -100 = all killed)
Conditions in all cases: 10 µM unless noted

Turning to `COc1ccc(C2(Cl)c3ccccc3N(c3ccccc3)c3ccccc32)cc1`, the growth in the test with SK-MEL-2 melanoma was -39.9% (active); with EKVX NSCLC, 0.119% (active); in the test with SN12C renal, -1.51% (active); with UO-31 renal it was 7.46% (active); with TK-10 renal it was 8.72% (active); in the test on ACHN renal, 4.85% (active). For the same compound, the growth with CAKI-1 renal is 7.42% (active); in the test on A498 renal, -26.5% (active); in the test with CCRF-CEM leukemia, 20.6%; with MOLT-4 leukemia, 12.7%.

As for `COc1cc(-c2cc3ncccc3c3nc(N)c4cccnc4c23)cc(OC)c1OC`, the growth in the test on SK-MEL-2 melanoma is 30.7%; in the test with EKVX NSCLC, 27.1%; in the test with SN12C renal, 26.7%; with UO-31 renal, 51.1%; in the test with TK-10 renal, 16.3%; with ACHN renal, 22.6%. The growth is 31.1% in the test with CAKI-1 renal, -17.6% (active) in the test with A498 renal and 32.5% in the test with CCRF-CEM leukemia.

As to `Cn1c(=O)c2c(nc(N3CCCC3)n2C)n(C)c1=O`, the growth is 97.4% in the test with SK-MEL-2 melanoma; 98.9% in the test on EKVX NSCLC; 102% with SN12C renal; 93.8% in the test on UO-31 renal; 85.3% in the test on TK-10 renal; 106% in the test with ACHN renal. Further, the growth in the test on CAKI-1 renal was 93.8%; in the test with A498 renal it was 81.9%; with CCRF-CEM leukemia, 105%.

`CC1(C)CC[C@]2(C(=O)NCCNCCN)CC[C@]3(C)C(=CC[C@@H]4[C@@]5(C)CCC(=O)C(C)(C)[C@@H]5CC[C@]43C)[C@@H]2C1`: the growth was 82.4% in the test on SK-MEL-2 melanoma; 94.8% in the test with EKVX NSCLC; 14.2% with SN12C renal; 87.8% in the test on UO-31 renal; 127% in the test with TK-10 renal; 12.2% with ACHN renal. The growth is 27.1% in the test with CAKI-1 renal, 81.5% in the test with A498 renal and -17.8% (active) in the test on CCRF-CEM leukemia.

Regarding `Cn1cnc2c1c(=O)n(CCC(=O)Nc1ccc(F)cc1)c(=O)n2C`, the growth was 105% in the test on SK-MEL-2 melanoma; 107% in the test with EKVX NSCLC; 102% in the test on SN12C renal; 92.7% in the test with UO-31 renal; 92.7% in the test on TK-10 renal; 114% with ACHN renal. The growth with CAKI-1 renal is 93.7%; in the test with A498 renal it was 96.8%; in the test with CCRF-CEM leukemia, 99.5%; in the test with MOLT-4 leukemia it was 106%.

For `Cc1csc(-c2ccc3c(c2)COC3(CCCN(C)C)c2ccc(F)cc2)c1` (centres undefined), the growth with SK-MEL-2 melanoma was 25.8%; in the test with EKVX NSCLC, 72.2%; with SN12C renal it was 62.7%; in the test with UO-31 renal, 44.7%; in the test with TK-10 renal, 55%; in the test on ACHN renal it was 63.6%. The growth in the test with CAKI-1 renal is 27.7%; in the test on A498 renal, 86.2%; in the test with CCRF-CEM leukemia it was 11.3%.

In the case of `CCCCCCCN(CCCCCCC)C(=N)c1ccnc2ccccc12`, the growth in the test with SK-MEL-2 melanoma is -46.5% (active); with EKVX NSCLC it was -15.6% (active); in the test on SN12C renal, -42% (active); in the test with UO-31 renal it was -62.5% (active); in the test with TK-10 renal, 14.9%; in the test on ACHN renal, -81.9% (active). For the same compound, the values for the growth in the test on CAKI-1 renal and in the test on A498 renal were 3.85% (active) and -17.2% (active), respectively.

Regarding `CCOC(=O)C1OC1(c1ccccc1)c1ccccc1` (centres undefined), the growth with SK-MEL-2 melanoma was 112%; in the test on EKVX NSCLC, 101%; in the test on SN12C renal it was 98.7%; in the test on UO-31 renal, 88.1%; in the test with TK-10 renal it was 107%; in the test on ACHN renal, 103%. Further, the growth was 79.5% in the test on CAKI-1 renal, 106% with A498 renal, 100% in the test on CCRF-CEM leukemia and 105% with MOLT-4 leukemia.

For the compound `Cn1cc(-c2nc(-c3cn(C)c4ncccc34)cs2)c2ccccc21`, the growth in the test on SK-MEL-2 melanoma was 28.6%; with EKVX NSCLC it was 62.6%; in the test on SN12C renal, 52.8%; with UO-31 renal, 62.4%; in the test with TK-10 renal it was 50.5%; in the test on ACHN renal, 49.6%. The growth with CAKI-1 renal is 28.3%; in the test with A498 renal, 45.4%; in the test on CCRF-CEM leukemia it was 47.1%.

As to `Cc1cc2nc3c4cc([N+](=O)[O-])cc([N+](=O)[O-])c4n(CCN(C)C)c3nc2cc1C`, the growth was 108% in the test on SK-MEL-2 melanoma; 82.7% in the test with EKVX NSCLC; 59.7% in the test on SN12C renal; 40.4% in the test with UO-31 renal; 117% in the test with TK-10 renal; 35.5% in the test on ACHN renal. Besides, the growth in the test with CAKI-1 renal was 49.6%; with A498 renal it was 97%; in the test with CCRF-CEM leukemia, 63.1%.

Turning to `COc1cccc(-c2nn(-c3ccccc3)cc2-c2ccnc(NCCNS(=O)(=O)c3cccc(F)c3)c2)c1`, the growth is 16.2% with SK-MEL-2 melanoma; 44.6% with EKVX NSCLC; 33.8% in the test on SN12C renal; 15.7% with UO-31 renal; 36.7% in the test with TK-10 renal; 21.7% in the test with ACHN renal. Further, the values for the growth in the test with CAKI-1 renal, in the test with A498 renal and with CCRF-CEM leukemia were 35.9%, 47.7% and 12.3%, respectively.

Turning to `Cn1cc(-c2csc(-c3c[nH]c4ccccc34)n2)c2cccnc21`, the growth is 38.2% with SK-MEL-2 melanoma; 42.5% with EKVX NSCLC; 46.5% in the test with SN12C renal; 57.2% with UO-31 renal; 48% in the test on TK-10 renal; 51.8% in the test with ACHN renal. Also, the growth is 15.7% in the test with CAKI-1 renal, 13.5% in the test with A498 renal and 20.4% with CCRF-CEM leukemia.

With `CCN1CCN(C(=O)[C@]23CCC(C)(C)C[C@@H]2C2=CC[C@@H]4[C@@]5(C)C/C(=C/c6ccncc6)C(=O)C(C)(C)[C@@H]5CC[C@@]4(C)[C@]2(C)CC3)CC1`, the growth was -30.8% (active) with SK-MEL-2 melanoma; 15.3% in the test with EKVX NSCLC; -70.1% (active) in the test with SN12C renal; -92.7% (active) in the test with UO-31 renal; 32.3% with TK-10 renal; 3.29% (active) in the test on ACHN renal. Moreover, the growth in the test with CAKI-1 renal was 23.2%; in the test with A498 renal, -22.6% (active); with CCRF-CEM leukemia, 3.73% (active).

For the compound `C#CCn1c(C)cc(C)c(C#N)c1=O`, the growth with SK-MEL-2 melanoma was 108%; in the test on EKVX NSCLC, 99.6%; in the test on SN12C renal, 100%; in the test with UO-31 renal, 85.6%; in the test on TK-10 renal, 94.2%; in the test on ACHN renal, 106%. For the same compound, the growth was 95.2% in the test on CAKI-1 renal, 104% in the test on A498 renal, 99.2% in the test on CCRF-CEM leukemia and 111% in the test with MOLT-4 leukemia.
